{"source": "PubChem BioAssay (NCATS)", "note": "Records with an inconclusive call do not appear. Entries that show only a call come without a potency. Active and inactive are the calls of the source. Calls follow the shape of the full dose curve; tested in HEK293 reporter line. Also: nearly all actives have a fitted effect of over 80% in size."}
{"test": "qHTS for Inhibitors of the Functional Ribonucleoprotein Complex (vRNP) of Lassa (LASV) Arenavirus: Viability assay - alamar blue signal for LASV Primary Screen (AID 1347083)", "conditions": "cell viability, alamar blue fluorescence (LASV minigenome counter-screen); series mostly up to 57.5 µM"}
{"compound": "CCOC(=O)c1ccc(C#Cc2ccc3c(c2)C(C)(C)CCS3)nc1", "Potency": "inactive"}
{"compound": "CCOC(=O)OC(C)OC1=C(C(=O)Nc2ccccn2)N(C)S(=O)(=O)c2ccccc21", "note": "(centres undefined)", "Potency": "inactive"}
{"compound": "O=c1[nH]c2ccccc2n1CCCN1CCN(C(c2ccccc2)c2ccccc2)CC1", "Potency": "inactive"}
{"compound": "O=C(O)c1cccc(-c2noc(-c3ccccc3F)n2)c1", "Potency": "inactive"}
{"compound": "COc1cc(N)c(Cl)cc1C(=O)NC1CCN(CCCOc2ccc(F)cc2)CC1OC", "note": "(centres undefined)", "Potency": "inactive"}
{"compound": "O=C1OC2(c3ccccc31)c1cc(I)c(O)c(I)c1Oc1c2cc(I)c(O)c1I", "Potency": "inactive"}
{"compound": "N[C@@H](Cc1cc(I)c(O)c(I)c1)C(=O)O", "Potency": "inactive"}
{"compound": "COc1ccc(CCN2CCC(Nc3nc4ccccc4n3Cc3ccc(F)cc3)CC2)cc1", "Potency": "inactive"}
{"compound": "COC(=O)C1=C(C)NC(C)=C(C(=O)OCCCN2CCC(c3ccccc3)(c3ccccc3)CC2)C1c1cccc([N+](=O)[O-])c1", "note": "(centres undefined)", "Potency": "inactive"}
{"compound": "CN(C)CCCOc1nn(Cc2ccccc2)c2ccccc12", "Potency": "inactive"}
{"compound": "c1ccc(CC2=NCCN2)cc1", "Potency": "inactive"}
{"compound": "CC(=O)N(CC(=O)N(C)C)c1ccccc1", "Potency": "inactive"}
{"compound": "CC1(C)O[C@@H]2C[C@H]3[C@@H]4CCC5=CC(=O)CC[C@]5(C)[C@@]4(F)[C@@H](O)C[C@]3(C)[C@]2(C(=O)CCl)O1", "Potency": "inactive"}
{"compound": "C=C[C@@]1(C)CC(=O)[C@]2(O)[C@@]3(C)[C@@H](O)CCC(C)(C)[C@@H]3[C@H](O)[C@H](OC(C)=O)[C@@]2(C)O1", "Potency": "inactive"}
{"compound": "CC(CNC1CCCCC1)OC(=O)c1ccccc1", "note": "(centres undefined)", "Potency": "inactive"}
{"compound": "CN1CCC(=C2c3ccccc3CCc3cccnc32)CC1", "Potency": "inactive"}
{"compound": "O=C(CS)Nc1ccccc1", "Potency": "inactive"}
{"test": "qHTS for Inhibitors of the Functional Ribonucleoprotein Complex (vRNP) of Lymphocytic Choriomeningitis Arenaviruses (LCMV): Viability assay - alamar blue signal for LCMV Primary Screen (AID 1347085); also: potency is read from the fitted curve at half-maximal effect", "conditions": "alamar blue viability counter-screen, LCMV vRNP screen cells; series mostly up to 57.5 µM"}
{"compound": "CCCCCCCCCCCCCCCC[N+](C)(C)Cc1ccccc1", "Potency": "inactive"}
{"compound": "CCCOc1ccc2nc(NC(=O)OC)[nH]c2c1", "Potency": "0.0172 µM (active)"}
{"compound": "CC(NCCC(c1ccccc1)c1ccccc1)c1ccccc1", "note": "(centres undefined)", "Potency": "inactive"}
{"compound": "COc1ccc(OC(=O)N(CC(=O)O)Cc2ccc(OCCc3nc(-c4ccccc4)oc3C)cc2)cc1", "Potency": "inactive"}
{"compound": "COC[C@@H](c1ccc(C(F)(F)F)cc1)N1CCN(C2(C)CCN(C(=O)c3c(C)ncnc3C)CC2)C[C@H]1C", "Potency": "38.5 µM (active)"}
{"compound": "O=C(CCCN1CCN(c2ccc(F)cc2)CC1)NC1c2ccccc2CSc2ccccc21", "note": "(centres undefined)", "Potency": "inactive"}
{"compound": "CCCCOc1ccc(CC(=O)NO)cc1", "Potency": "inactive"}
{"compound": "CN1CCC(Nc2ncc3ncnc(Nc4ccc(F)c(Cl)c4)c3n2)CC1", "Potency": "inactive"}
{"compound": "O=Cc1ccc(O)c(O)c1O", "Potency": "inactive"}
{"compound": "O=c1[nH]c(=O)n([C@H]2C[C@H](O)[C@@H](CO)O2)cc1C(F)(F)F", "Potency": "15.8 µM (active)"}
{"compound": "O=C(Nc1ccc([N+](=O)[O-])cc1Cl)c1cc(Cl)ccc1O", "Potency": "inactive"}
{"compound": "CN(C)CCN(Cc1ccc(Cl)cc1)c1ccccn1", "Potency": "inactive"}
{"compound": "COc1cc(N)c(Cl)cc1C(=O)NC1CCN(Cc2ccccc2)CC1", "Potency": "inactive"}
{"compound": "CN(C)CC/C=C1\\c2ccccc2Sc2ccc(Cl)cc21", "Potency": "inactive"}
{"compound": "CCOC(=O)Nc1ccc(NCc2ccc(F)cc2)nc1N", "Potency": "inactive"}
{"compound": "O=C(NOCC1CC1)c1ccc(F)c(F)c1Nc1ccc(I)cc1Cl", "Potency": "inactive"}
{"compound": "O=S(=O)(O)NC1CCCCC1", "Potency": "inactive"}
{"compound": "CC/C(=C(/CC)c1ccc(O)cc1)c1ccc(O)cc1", "Potency": "inactive"}
{"compound": "C[C@@H]1CN(CCCn2c3ccccc3c3ccccc32)C[C@H](C)N1", "Potency": "inactive"}
{"compound": "CN1CCC(=C2c3ccccc3CC(=O)c3sccc32)CC1", "Potency": "inactive"}
{"compound": "CCO[C@@H]1O[C@H](C(COCc2ccccc2)OCc2ccccc2)[C@H](OCc2ccccc2)[C@H]1O", "note": "(some centres undefined)", "Potency": "inactive"}
{"compound": "CCOC(=O)[C@H](CCc1ccccc1)N[C@@H](C)C(=O)N(CC(=O)O)C1Cc2ccccc2C1", "Potency": "inactive"}
